Bioassay records as filed in PubChem.
Shown is part of a subset that was picked to be rich in hits.
Tg IFNy HTS: inhibitors of Toxoplasma gondii growth with IFN-gamma | actives 3.8% (n = 69,000) | Toxoplasma gondii growth in IFN-gamma-treated host cells; active compounds read low | activity change, negative = inhibition, % (test concentration not listed); in the data active = activity change below about -70%, passing the limit was not always enough;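 also: host cells are HeLa cells infected with Toxoplasma gondii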
Active calls of the source: *; i = inactive; ! = repeats disagree.

SMILES	Tg IFNy HTS
O=C1NCCN2CCN(Cc3cccn3S(=O)(=O)c3ccccc3)CC12 (stereo not drawn)	23.0
CS(=O)(=O)N1C[C@H]2COC[C@@]2(C(=O)NCc2ccccn2)C1	-9.4
Cc1cnc(C)c(N2CCC3(CCCN(C)CC3)CC2)n1	-8.0
Cc1c(F)cccc1CN1CCC2(CC1)CC(NS(=O)(=O)C1CC1)CCO2 (stereo not drawn)	-5.4
Cc1nc(-c2cc(C(=O)NCC(=O)N(C)C)c3ccccn23)cn1Cc1cccnc1	97.4
COCCN1C(=O)CCc2cc(NC(=O)c3ccco3)ccc21	57.4
Cc1nc2ccccc2n1Cc1ccccc1	-58.1
O=C(NCCc1csc(-c2cccc(F)c2)n1)C(=O)Nc1ccc(F)cc1	-37.3
CCCc1cc(CNC(=O)CC2CCc3ccccc32)on1 (stereo not drawn)	-1.8
COc1ccc(NC(=O)Cn2ncc3c(N4CCN(c5ccccn5)CC4)ncnc32)cc1Cl	119.9
Cc1cc(NC(=O)c2cc(C(C)(C)C)oc2C)nc(C)n1	90.5
CCOc1ccccc1C(=O)N1CCC2(CC1)Nc1ccc(Cl)cc1-n1cccc12	-103.9*
CC(C)NC(=O)N1CC[C@H]2[C@@H]1c1cc(C#Cc3ccccc3)ccc1N(C)[C@H]2CO	14.3
COc1ccc2[nH]c3c(c2c1)CCNC3C1CC=C(C)CC1 (stereo not drawn)	-84.0*
Cc1ccc(-c2nc(C(=O)N3CCCCCC3)c3n2CCCCC3)cc1	-79.9*
Cc1nc(CCNC(=O)C2CCN(S(=O)(=O)c3cnn(C(F)F)c3C)CC2)cs1	27.3
C/C=C/c1ccc2c(c1)O[C@H](CN(C)C(=O)Nc1ccc(OC)cc1)[C@H](C)CN([C@@H](C)CO)S2(=O)=O	i
CN(C)C1CCN(C(=O)c2cc(-c3cnc(-c4cccc(F)c4)nc3)cn2C)CC1	-24.6
COC(=O)c1ccc(CSc2ccccc2N)o1	69.5
COc1ccccc1-c1ccc2c(c1)O[C@H](CN(C)CC1CCOCC1)[C@@H](C)CN([C@@H](C)CO)S2(=O)=O	-19.2
COc1ccc(Cl)cc1NC(=O)N1CCCCC1CCn1ccnc1 (stereo not drawn)	9.3
COCC(=O)N1CC2(CCN(Cc3ccccc3)CC2)c2c([nH]c3cc(OC)ccc23)[C@@H]1CO	233.0
COc1ccc(CC(=O)NCC2CCC(c3nn(C)cc3-c3cc(C)no3)CC2)cc1C (stereo not drawn)	-16.2
COc1c(O)cc2oc3cc(O)c(CC=C(C)C)c(O)c3c(=O)c2c1CC=C(C)C	-71.3*
C=C1C2(C(=O)N3CCN(c4nnc(C(F)(F)F)s4)CC3)CCC(C2)C1(C)C (stereo not drawn)	16.4
SMILES	Tg IFNy HTS
COc1ccc(CNc2nc(SCc3ccc(Cl)cc3)nc3ccccc23)cc1	-61.2
O=C1NCc2c1c1c3ccccc3[nH]c1c1[nH]c3ccccc3c21	1.5
N#Cc1cc2c(c3c1CCc1ccccc1-3)-c1ccccc1CC2	-80.0*
CC(NC(=O)CC1CCN(S(C)(=O)=O)CC1)c1nc2ccccc2[nH]1 (stereo not drawn)	-3.8
COc1cccc(CN2CCCC(c3ccc4c(NCc5cccc(C)n5)n[nH]c4n3)C2)c1 (stereo not drawn)	-83.4*
COc1ccc(-c2nc3c(s2)CN(C(=O)Nc2cc(C)ccc2OC)CC3)cc1	-41.3
CC(=O)O/N=C1/C(=O)N(Cc2cc(Cl)ccc2Cl)c2ccc(Cl)cc21	-79.2*
O=C(CS(=O)CC(=O)Nc1ccc(Cl)cc1)NCc1cccs1 (stereo not drawn)	-25.9
COc1ccc(CN(C)C[C@@H]2OCCCC[C@H](C)Oc3ccc(NC(=O)C4CCCCC4)cc3C(=O)N([C@H](C)CO)C[C@H]2C)cc1	-24.5
CS(=O)(=O)c1ccc(CC(=O)NC(Cc2cccs2)c2cccnc2)cc1 (stereo not drawn)	109.9
CCN1CCC2(CN(C(C)=O)CC23CCN(CC2CC2)CC3)C1=O (stereo not drawn)	-40.9
Cc1cc(OC(=O)c2ccco2)nc(SCc2c(Cl)cccc2Cl)n1	22.4
Cc1cccc(C2c3[nH]c4ccccc4c3CCN2C(=O)c2ccccc2Cl)c1 (stereo not drawn)	-109.7*
O=C(O)CC1COCCN1C(=O)c1ccc(NC(=O)C2CCC2)cc1 (stereo not drawn)	0.5
CC[C@@H](C(=O)[C@@H](C)[C@@H](O)[C@H](C)[C@@H]1O[C@@H]([C@@H](CC)C(=O)O)CC[C@@H]1C)[C@H]1O[C@]2(C=C[C@@H](O)[C@]3(CC[C@@](C)(C4CC[C@](O)(CC)[C@H](C)O4)O3)O2)[C@H](C)C[C@@H]1C (stereo partly drawn)	-80.7*
COc1ccc(S(=O)(=O)N2CCCCCC2c2ccn(C)n2)cc1 (stereo not drawn)	99.2
O=C(C[C@@H]1CC[C@H]2[C@@H](COC[C@@H](O)CN2Cc2nccs2)O1)NCc1ccccc1Cl	13.5
CCNC(=O)C1c2c(ncn2C(C)C)CCN1CC1CC1 (stereo not drawn)	-28.5
CCCn1ncc(-c2nc3c(cnn3CC)[nH]2)c1C	61.6
C#Cc1cccc(Nc2ncnc3cc(OC)c(OCCCCCCC(=O)NO)cc23)c1	-80.0*
O=c1cc(N2CCNCC2)oc2c(-c3ccccc3)cccc12	-84.8*!
CN(C)C(=O)C1OC2(CCN(Cc3ccco3)CC2)c2ccccc21 (stereo not drawn)	3.3
O=C(c1ccsc1)N1CCC2(CC1)Nc1cccnc1NC2=NC1CCCC1	65.7
COCCN(Cc1cccs1)C(=O)c1ccc(=O)n(C)c1	9.4
CSc1sc(C(=O)N2CCc3ccccc32)cc1S(=O)(=O)C(C)C	33.4
SMILES	Tg IFNy HTS
C[C@]12C[C@H](O)[C@H]3[C@@H](CCC4=CC(=O)CC[C@@]43C)[C@@H]1CC[C@@H]2C(=O)CO	-13.3
C=CCN1CC(C(=O)N(CC)Cc2cc(Cl)ccc2OC)CCC1=O (stereo not drawn)	51.6
Cc1noc(C)c1C(=O)NCc1ccc(-c2csnn2)cc1	17.9
O=c1[nH]cc(Nc2ccccc2)c(=O)[nH]1	27.3
COc1ccc(-c2nccc3ccccc23)cn1	6.7
COCc1cncc2c1CCN(S(=O)(=O)c1cccc(C)c1)C2	9.4
Nc1c(NCc2ccccc2)c(=O)c1=O	28.4
Cc1ccc(C(=O)NC(=S)NCCCN2CCOCC2)cc1	-1.6
COc1ccc(-c2nc3c(s2)CN(S(=O)(=O)c2ccc(C)c(C)c2)CC3)cc1	-103.1*
Nc1[nH]nc2nnc(-c3c(-c4ccccc4)nn4ccccc34)cc12	-44.9
Cc1ccc(NC(=O)Cn2ncc3c(N4CCN(c5ccccn5)CC4)ncnc32)cc1C	-54.6
COc1cccc(-c2nc3c(s2)CN(C(=O)Nc2ccc(Cl)cc2)CC3)c1	-91.6*
CCC(C)C(NC(=O)C(CC(C)C)NC(=O)OCc1ccccc1)C(=O)OC (stereo not drawn)	23.3
Cc1nc(N2CCN(c3cc(=O)[nH]nc3-c3ccccc3)CC2)c2cnn(C)c2n1	-84.0*
CC(C)CNC(=O)C1Cn2ccnc2C2(CCN(C(=O)c3cccn3C)CC2)O1 (stereo not drawn)	-32.6
Cc1cccc(CN2C[C@H]3[C@H](C(=O)N4CCOCC4)CCS(=O)(=O)[C@H]3C2)c1	-1.3
COCC1CN(Cc2nccs2)Cc2c1cnn2CC1CC1 (stereo not drawn)	-7.4
CC(C)Nc1ncc(C(=O)N2CCN(C(=O)c3ccccc3)CC2)cn1	-4.6
CC(C)(C)CC(C)(C)c1ccc(OCCOCC[N+](C)(C)Cc2ccccc2)cc1	-78.0*!
CCOc1ccc(CC(=O)N2CCC3(CC2)Nc2cccnc2NC3=NC2CCCC2)cc1	-5.2
C[C@]12CCC3c4ccc(OS(=O)(=O)O)cc4CCC3C1CC[C@H]2O (stereo partly drawn)	9.0
Cn1c2ccccc2c2c1cc(C(=O)N1CCN(c3ccncc3)CC1)n2S(C)(=O)=O	-56.3
Clc1ccccc1CNc1nc(-c2nnc(-c3ccccc3)o2)nc2ccccc12	-48.7
CCCn1ncc(C(=O)NCC(C)n2nc(C)cc2C)c1C (stereo not drawn)	3.0
